Results filed as inconclusive are left out. Entries that show only a call come without a potency. The source made the active and inactive calls. Calls follow the shape of the full dose curve.
Biological target: Peroxisome proliferator-activated receptor gamma (Homo sapiens) (UniProt P37231)
Assay: qHTS assay to identify small molecule antagonists of the peroxisome proliferator-activated receptor gamma (PPARg) signaling pathway (AID 743191); also: nearly all actives have a fitted effect of over 30% in size
Settings: HEK293H PPARg-UAS-bla, beta-lactamase ratio, antagonist, 17 h; series mostly up to 62.6 µM
Source text: U.S. Tox21 Program National Center for Advancing Translational Sciences [NCATS] NIH Chemical Genomics Center [NCGC] U.S. Environmental Protection Agency [EPA] National Institutes of Environmental Health Sciences [NIEHS] National Toxicology Program [NTP] U.S. Food and Drug Administration [FDA] Tox21 Assay Overview: The peroxisome proliferator-activated receptors (PPARs) are lipid-activated transcription factors of the nuclear receptor superfamily with three distinct subtypes namely PPAR alpha, PPAR delta (also called PPAR beta) and PPAR gamma (PPARg). All these subtypes heterodimerize with Retinoid X receptor (RXR) and these heterodimers regulate transcription of various genes. PPAR-gamma receptor (glitazone receptor) is involved in the regulation of glucose and lipid metabolism. To identify the compounds that inhibit PPAR-gamma signaling, GeneBLAzer PPAR gamma UAS-bla HEK293H cell line (Invitrogen, Carlsbad, CA, USA) containing a beta-lactamase reporter gene under control of an Upstream Activator Sequence (UAS) was used to screen the Tox21 compound library.
Tox21 Assay Protocol Summary: PPARg-bla cells were dispensed at 3000 cells/6uL/well in 1536-well black wall/clear bottom plates using a Multidrop Combi (Thermo Fisher Scientific, Waltham, MA) dispenser. After the assay plates were incubated at 37C and 5% CO2 for 5 h, 23 nL of compounds dissolved in DMSO, positive controls or DMSO only was transferred to the assay plate by a Pintool station (Kalypsys, San Diego, CA). The assay plates were incubated at 37C for 17 h. After 1 uL of LiveBLAzerTM B/G FRET substrate was added using a Bioraptr Flying Reagent Dispenser (FRD) workstation (Beckman Coulter, Indianapolis, IN, USA), the plates were incubated at room temperature for 1 h, and fluorescence intensity was measured by an Envision plate reader (PerkinElmer, Shelton, CT).
Potency is read from the fitted curve at half-maximal effect.

Peroxisome proliferator-activated receptor gamma (Homo sapiens), sequence (P37231 whole entry, looked up): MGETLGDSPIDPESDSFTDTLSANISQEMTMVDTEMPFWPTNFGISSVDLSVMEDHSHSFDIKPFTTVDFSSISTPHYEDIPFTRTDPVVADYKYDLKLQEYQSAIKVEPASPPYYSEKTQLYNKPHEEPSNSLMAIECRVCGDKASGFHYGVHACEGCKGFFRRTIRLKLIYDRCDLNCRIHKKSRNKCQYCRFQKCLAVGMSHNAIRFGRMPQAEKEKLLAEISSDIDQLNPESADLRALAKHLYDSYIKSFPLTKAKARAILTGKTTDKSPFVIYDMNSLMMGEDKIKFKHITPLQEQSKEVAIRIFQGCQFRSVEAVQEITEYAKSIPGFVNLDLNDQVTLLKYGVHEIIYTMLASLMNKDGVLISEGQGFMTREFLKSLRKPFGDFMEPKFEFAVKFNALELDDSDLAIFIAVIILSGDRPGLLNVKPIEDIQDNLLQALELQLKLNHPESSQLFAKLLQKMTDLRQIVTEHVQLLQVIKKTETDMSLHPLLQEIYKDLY

Structure (SMILES)	Potency
O=C(O)C(Br)(Br)Br	inactive
N[C@@H]1C[C@H]1c1ccccc1	inactive
CCC1(c2cccc(O)c2)CCCCN(C)C1 (stereo not given)	inactive
CCCN1CCC[C@@H]2Cc3nc(N)ncc3C[C@H]21	inactive
CN(C)CCc1c[nH]c2cccc(OP(=O)(O)O)c12	inactive
CCC(CC)(CNC(=O)CCCO)c1cccc(OC)c1	inactive
N#CN=C1SCCN1Cc1ccc(Cl)nc1	inactive
COc1ccc2c(C(=O)c3ccc(Cl)cc3)c(C)n(CC(=O)O)c2c1	inactive
BrCC1CO1 (stereo not given)	inactive
CN1C(=O)COc2c(C(=O)NC3CN4CCC3CC4)cc(Cl)cc21 (stereo not given)	inactive
CC(O)CCl (stereo not given)	inactive
N=C(N)[Se]	inactive
CCCCCCCCSC(=O)Oc1cc(Cl)nnc1-c1ccccc1	43.6 µM (active)
ClCCCCl	inactive
COC(=O)c1ccccc1CS(=O)(=O)NC(=O)Nc1nc(OC)cc(OC)n1	inactive
COP(=O)(O)OC	inactive
COc1cc(CCN)cc(OC)c1OC	inactive
CNC(=O)O/N=C(/CSC)C(C)(C)C	inactive
CCCCS(=O)(=O)Cl	inactive
CNC(=O)Oc1cc(C)c(N(C)C)c(C)c1	inactive

Structure (SMILES)	Potency
ClCCCCCCCl	inactive
CCC1(CC)C(=O)C=CNC1=O	inactive
CCOc1cc(OP(=S)(OC)OC)nc(CC)n1	inactive
CCOC(=O)CC(SP(=S)(OC)OC)C(=O)OCC (stereo not given)	inactive
CC(C)c1ccc(O)cc1	inactive
C[C@@H](N)[C@@H](O)c1ccccc1	inactive
O=C(Cl)C(Cl)(Cl)Cl	inactive
CCN(CC)C1CCCCC1	inactive
COP(=O)(OC)O/C(C)=C/C(=O)N(C)C	inactive
Cc1ccc2cc(C)ccc2c1	inactive
CCOC(=O)c1ncn2c1CN(C)C(=O)c1c(I)cccc1-2	inactive
CCCOc1nn(C(=O)NS(=O)(=O)c2ccccc2C(=O)OC)c(=O)n1C	inactive
CCCC(C)(COC(N)=O)COC(N)=O	inactive
CS(=O)(=O)c1ccc(C(=O)C2C(=O)CCCC2=O)c(Cl)c1COCC(F)(F)F	inactive
CCC(=O)OC1(c2ccccc2)CCN(C)CC1	inactive
C(COCC1CO1)OCC1CO1 (stereo not given)	inactive
CCNc1nc(NCC)nc(SC)n1	inactive
Cc1ccc2c(c1)C1CN(C)CCC1N2 (stereo not given)	inactive
c1cncc([C@@H]2CCCCN2)c1	inactive
NNC(N)=O	inactive

Reference: PubChem BioAssay (Tox21)
